What all share (set-up): scale not given: direction of the effect not stated beside the values
Assay [1] addresses Protein translocase subunit SecA (Escherichia coli (strain K12)) (UniProt P10408). The experiment in a line: Assay to Identify E. coli SecA ATPase Inhibitors. Format: functional. The settings on record: 30 µM.
The target of assay [2] is T1, Ubiquitin-activating enzyme e1, putative (Leishmania donovani (strain BPK282A1)) (UniProt E9BSI1).
T1 sequence (whole entry): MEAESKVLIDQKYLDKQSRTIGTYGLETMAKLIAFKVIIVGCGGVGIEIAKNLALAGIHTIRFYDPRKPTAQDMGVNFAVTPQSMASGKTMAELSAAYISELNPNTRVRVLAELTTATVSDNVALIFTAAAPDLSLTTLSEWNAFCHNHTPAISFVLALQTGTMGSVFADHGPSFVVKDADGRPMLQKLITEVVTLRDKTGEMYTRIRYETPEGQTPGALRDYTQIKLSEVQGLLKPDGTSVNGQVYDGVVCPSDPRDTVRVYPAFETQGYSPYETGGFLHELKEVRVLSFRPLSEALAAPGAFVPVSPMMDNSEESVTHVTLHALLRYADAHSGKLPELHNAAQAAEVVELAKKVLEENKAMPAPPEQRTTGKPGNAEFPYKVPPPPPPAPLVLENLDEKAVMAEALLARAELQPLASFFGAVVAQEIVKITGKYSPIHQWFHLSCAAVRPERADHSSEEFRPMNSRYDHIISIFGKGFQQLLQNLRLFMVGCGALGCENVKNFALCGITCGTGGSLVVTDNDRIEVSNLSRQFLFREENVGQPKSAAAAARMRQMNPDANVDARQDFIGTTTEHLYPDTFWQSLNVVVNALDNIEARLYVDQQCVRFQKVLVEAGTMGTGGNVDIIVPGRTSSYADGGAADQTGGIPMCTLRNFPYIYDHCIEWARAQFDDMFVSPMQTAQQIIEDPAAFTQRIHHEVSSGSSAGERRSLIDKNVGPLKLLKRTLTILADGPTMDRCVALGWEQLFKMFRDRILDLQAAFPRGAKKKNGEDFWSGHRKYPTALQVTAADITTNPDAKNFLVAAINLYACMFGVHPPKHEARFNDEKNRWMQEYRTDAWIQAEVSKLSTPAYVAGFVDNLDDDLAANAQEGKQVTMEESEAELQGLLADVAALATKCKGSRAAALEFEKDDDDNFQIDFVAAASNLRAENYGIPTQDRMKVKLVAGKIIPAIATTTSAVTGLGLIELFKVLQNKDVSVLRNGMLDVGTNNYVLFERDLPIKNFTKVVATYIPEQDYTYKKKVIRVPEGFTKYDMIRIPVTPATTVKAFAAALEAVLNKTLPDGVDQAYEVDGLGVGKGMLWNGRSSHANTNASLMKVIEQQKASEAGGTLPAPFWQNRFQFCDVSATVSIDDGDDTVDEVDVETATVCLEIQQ
The assay is described as follows: Leishmania donovani Ubiquitin Activating Enzyme (LdE1). Format: functional. The settings on record: 30 µM.

In assay [3] the target is AMP-activated protein kinase, AMPK (Homo sapiens) (UniProt P54646+O43741+P54619+Q9UGJ0+Q9Y478+Q13131+Q9UGI9). The assay is described as follows: AMP-dependent Kinase enzyme assay. An in vitro enzyme assay that detects ADP turnover that is directly proportional to AMPK activity. This uses naive AMPK that is activated during the assay with MK-8722. The class given is functional. The conditions noted are these: 30 µM.

In assay [4] the target is Sialic acid-binding Ig-like lectin 9 (Homo sapiens) (UniProt Q9Y336). The assay is described as follows: Hs-Siglec9 ALPHAscreen SOP 20170721. The settings on record: 10 µM. For orientation: In Alpha technology, singlet oxygen from a donor bead excites a nearby acceptor bead.
Chain of Sialic acid-binding Ig-like lectin 9 (Homo sapiens) (Q9Y336 whole entry): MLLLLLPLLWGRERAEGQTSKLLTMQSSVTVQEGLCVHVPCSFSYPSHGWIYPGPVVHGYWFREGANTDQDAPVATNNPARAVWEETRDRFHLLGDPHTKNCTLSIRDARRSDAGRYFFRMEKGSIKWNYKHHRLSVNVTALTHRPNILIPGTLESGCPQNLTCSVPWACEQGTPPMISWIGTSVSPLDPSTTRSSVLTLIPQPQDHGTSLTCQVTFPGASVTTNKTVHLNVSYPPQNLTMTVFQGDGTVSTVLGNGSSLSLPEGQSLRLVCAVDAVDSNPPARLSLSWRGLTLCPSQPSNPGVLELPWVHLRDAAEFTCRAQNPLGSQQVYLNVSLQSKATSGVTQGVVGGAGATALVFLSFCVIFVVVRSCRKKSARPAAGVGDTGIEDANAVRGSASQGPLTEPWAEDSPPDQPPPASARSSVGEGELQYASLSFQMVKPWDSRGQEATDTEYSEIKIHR
Assay [5] has as its system Trypanosoma cruzi. The assay is described as follows: Trypanosoma cruzi phosphomannomutase and mannose-1-phosphate guanylyltransferase assay. The class given is functional. The conditions noted are these: 10 µM.
The target in assay [6] is T2, Arginase-2, mitochondrial (Homo sapiens) (UniProt P78540).
T2 sequence (whole entry): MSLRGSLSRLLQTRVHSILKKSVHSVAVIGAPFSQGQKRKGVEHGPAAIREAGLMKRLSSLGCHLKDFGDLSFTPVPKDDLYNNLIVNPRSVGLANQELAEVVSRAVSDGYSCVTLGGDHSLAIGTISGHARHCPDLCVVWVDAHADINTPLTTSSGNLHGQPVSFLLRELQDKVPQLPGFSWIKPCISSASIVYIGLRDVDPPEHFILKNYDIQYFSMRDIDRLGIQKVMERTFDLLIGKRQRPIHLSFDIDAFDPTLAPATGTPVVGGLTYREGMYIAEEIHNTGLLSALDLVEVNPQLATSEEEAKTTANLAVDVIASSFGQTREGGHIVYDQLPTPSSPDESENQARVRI
The assay is described as follows: in vitro enzyme assay to detect the production of urea directly proportional to the activity of Arginase II. Also: in the data most compounds retested in dose-response had high values. The conditions noted are these: 33.3 µM. The class given is functional.

In assay [7] the target is T3, Proteasome subunit beta (Trypanosoma cruzi) (UniProt O96673).
T3 sequence (whole entry): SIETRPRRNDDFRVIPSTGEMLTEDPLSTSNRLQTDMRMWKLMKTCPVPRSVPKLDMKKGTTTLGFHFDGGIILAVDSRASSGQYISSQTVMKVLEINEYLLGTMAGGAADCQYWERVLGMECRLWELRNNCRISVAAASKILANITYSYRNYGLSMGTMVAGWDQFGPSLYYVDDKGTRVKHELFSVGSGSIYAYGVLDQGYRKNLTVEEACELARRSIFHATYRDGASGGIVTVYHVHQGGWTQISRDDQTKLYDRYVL
The experiment in a line: Trypanosoma cruzi proteasome chymotrypsin-like activity (TcProtChymo) assay. Also: in the data most compounds retested in dose-response had high values. The conditions noted are these: 9.37 µM. Format: functional.

For assay [8], the species on record is Homo sapiens. The experiment in a line: To identify inhibition of the IFN signalling (Jak-Stat) pathway via expression of an eGFP reporter gene under the control of an IFN-stimulated response element (ISRE) containing MxA promoter. The class given is functional. The conditions noted are these: 30 µM.
For assay [9], the target named is T4, Tyrosyl-tRNA synthetase, putative (Trypanosoma cruzi (strain CL Brener)) (UniProt Q4DSP6).
T4 sequence (whole entry): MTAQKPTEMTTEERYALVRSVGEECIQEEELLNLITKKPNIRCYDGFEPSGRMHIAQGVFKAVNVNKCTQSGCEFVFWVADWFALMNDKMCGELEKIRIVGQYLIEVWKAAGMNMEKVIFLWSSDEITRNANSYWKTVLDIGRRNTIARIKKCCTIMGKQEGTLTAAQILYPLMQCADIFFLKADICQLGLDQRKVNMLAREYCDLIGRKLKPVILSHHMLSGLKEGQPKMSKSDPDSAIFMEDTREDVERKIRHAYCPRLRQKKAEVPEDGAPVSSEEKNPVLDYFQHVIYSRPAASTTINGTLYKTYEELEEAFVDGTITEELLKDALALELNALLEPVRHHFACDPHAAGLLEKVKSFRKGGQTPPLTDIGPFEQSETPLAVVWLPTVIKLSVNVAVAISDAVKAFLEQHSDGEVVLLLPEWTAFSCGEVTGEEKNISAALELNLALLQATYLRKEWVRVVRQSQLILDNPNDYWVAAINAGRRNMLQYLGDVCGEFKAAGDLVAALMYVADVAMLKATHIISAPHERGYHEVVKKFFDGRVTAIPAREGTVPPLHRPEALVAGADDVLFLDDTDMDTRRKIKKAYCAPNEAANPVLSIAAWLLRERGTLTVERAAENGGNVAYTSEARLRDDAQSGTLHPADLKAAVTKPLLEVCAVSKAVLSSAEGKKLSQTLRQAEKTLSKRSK
The assay is described as follows: Trypanosoma cruzi tyrosyl tRNA synthetase (TcYRS) _High Tyrosine SOP. Also: in the data most compounds retested in dose-response had high values. The class given is functional. The conditions noted are these: 30 µM.

The target of assay [10] is T4, Tyrosyl-tRNA synthetase, putative (Trypanosoma cruzi (strain CL Brener)). The assay is described as follows: Trypanosoma cruzi tyrosyl tRNA synthetase (TcYRS) SOP. The conditions noted are these: 30 µM. Format: functional.
The target in assay [11] is Chromo domain-containing protein 1 (Saccharomyces cerevisiae (strain ATCC 204508 / S288c) (Baker's yeast)) (UniProt P32657). The assay is described as follows: ScCHD-1 Enzyme Inhibition Assay. Also: in the data most compounds retested in dose-response had high values. The class given is functional. The settings on record: 30 µM.
Chain of Chromo domain-containing protein 1 (Saccharomyces cerevisiae (strain ATCC 204508 / S288c) (Baker's yeast)) (P32657 whole entry, the tested form may be a part): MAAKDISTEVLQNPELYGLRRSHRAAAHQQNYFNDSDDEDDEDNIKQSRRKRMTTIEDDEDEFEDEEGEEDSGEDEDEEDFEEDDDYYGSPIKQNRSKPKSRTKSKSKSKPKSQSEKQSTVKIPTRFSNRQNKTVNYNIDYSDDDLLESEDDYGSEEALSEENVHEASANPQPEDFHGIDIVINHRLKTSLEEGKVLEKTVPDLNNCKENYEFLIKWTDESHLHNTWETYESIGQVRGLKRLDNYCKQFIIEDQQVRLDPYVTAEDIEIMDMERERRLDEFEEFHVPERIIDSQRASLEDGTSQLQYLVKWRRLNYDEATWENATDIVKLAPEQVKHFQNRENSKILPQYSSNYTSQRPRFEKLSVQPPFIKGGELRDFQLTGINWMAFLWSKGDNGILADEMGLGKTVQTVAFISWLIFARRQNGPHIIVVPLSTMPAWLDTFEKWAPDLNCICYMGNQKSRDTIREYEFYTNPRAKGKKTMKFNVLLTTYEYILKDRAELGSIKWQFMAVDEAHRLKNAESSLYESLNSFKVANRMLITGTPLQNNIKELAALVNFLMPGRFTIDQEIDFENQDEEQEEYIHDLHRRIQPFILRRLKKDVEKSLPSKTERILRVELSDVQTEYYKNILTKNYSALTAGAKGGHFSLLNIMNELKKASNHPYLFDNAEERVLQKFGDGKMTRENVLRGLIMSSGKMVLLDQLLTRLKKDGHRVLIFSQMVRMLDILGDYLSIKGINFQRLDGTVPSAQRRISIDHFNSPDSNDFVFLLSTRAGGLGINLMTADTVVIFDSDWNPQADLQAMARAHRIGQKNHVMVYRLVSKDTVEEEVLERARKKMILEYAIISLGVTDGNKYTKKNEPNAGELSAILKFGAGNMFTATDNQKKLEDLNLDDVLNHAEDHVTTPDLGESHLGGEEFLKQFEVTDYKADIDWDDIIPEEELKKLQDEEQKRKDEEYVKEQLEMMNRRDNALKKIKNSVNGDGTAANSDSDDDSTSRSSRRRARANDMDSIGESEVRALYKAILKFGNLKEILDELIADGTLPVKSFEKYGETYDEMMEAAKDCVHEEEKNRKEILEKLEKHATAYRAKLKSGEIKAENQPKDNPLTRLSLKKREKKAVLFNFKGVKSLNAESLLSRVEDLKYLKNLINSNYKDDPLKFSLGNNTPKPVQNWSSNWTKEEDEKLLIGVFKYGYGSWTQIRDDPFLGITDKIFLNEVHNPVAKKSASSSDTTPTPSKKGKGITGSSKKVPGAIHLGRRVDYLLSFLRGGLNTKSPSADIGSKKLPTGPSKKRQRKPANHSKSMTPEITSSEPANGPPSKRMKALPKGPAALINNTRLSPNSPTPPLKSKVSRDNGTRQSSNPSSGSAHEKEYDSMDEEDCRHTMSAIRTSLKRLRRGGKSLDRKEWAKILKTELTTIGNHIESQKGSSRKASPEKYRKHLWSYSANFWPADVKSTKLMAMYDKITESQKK

For some assays here: Measured potencies and affinities stand elsewhere.

Chain of Protein translocase subunit SecA (Escherichia coli (strain K12)) (P10408 whole entry): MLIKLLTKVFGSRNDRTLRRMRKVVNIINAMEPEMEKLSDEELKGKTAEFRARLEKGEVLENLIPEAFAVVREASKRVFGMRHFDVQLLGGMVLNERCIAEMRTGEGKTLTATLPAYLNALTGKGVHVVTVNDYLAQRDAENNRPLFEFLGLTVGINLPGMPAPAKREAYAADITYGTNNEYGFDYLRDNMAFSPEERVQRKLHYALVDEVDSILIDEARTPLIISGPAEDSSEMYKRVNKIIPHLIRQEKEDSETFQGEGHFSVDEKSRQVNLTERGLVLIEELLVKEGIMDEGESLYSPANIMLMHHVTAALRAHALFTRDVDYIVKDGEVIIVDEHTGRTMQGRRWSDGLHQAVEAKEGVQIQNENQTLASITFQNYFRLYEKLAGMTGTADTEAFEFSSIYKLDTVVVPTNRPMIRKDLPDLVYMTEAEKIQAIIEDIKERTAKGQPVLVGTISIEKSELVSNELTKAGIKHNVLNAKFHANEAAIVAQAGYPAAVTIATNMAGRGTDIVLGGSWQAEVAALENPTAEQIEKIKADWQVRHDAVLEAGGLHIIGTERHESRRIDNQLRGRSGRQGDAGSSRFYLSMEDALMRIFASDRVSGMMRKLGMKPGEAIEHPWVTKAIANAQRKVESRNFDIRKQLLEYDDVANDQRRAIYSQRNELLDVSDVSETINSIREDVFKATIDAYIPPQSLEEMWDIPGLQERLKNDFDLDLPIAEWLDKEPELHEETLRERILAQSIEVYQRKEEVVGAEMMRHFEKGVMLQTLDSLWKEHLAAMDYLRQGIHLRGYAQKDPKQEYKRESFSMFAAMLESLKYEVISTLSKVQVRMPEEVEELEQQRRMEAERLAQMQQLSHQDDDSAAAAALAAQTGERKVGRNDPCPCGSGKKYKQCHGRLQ

Turning to `CN(Cc1cnn(C)c1)C(=O)NCc1nnc2n1CCC2`, the Percent Effect was -4.33% in [1]; 10.1% in [2]; 2.17% in [3]; 6.31% in [4]; 4.06% in assay [5]; 1.52% in assay [6]. The Percent Effect in assay [7] was -0.901%; in assay [8], 3.9%; in [9], 5.42%; in assay [10], 8.86%; in [11], -6.73%.

As to `O=C1CC(c2cccs2)c2cnn(C3CCCC3)c2N1` (stereo not given), the Percent Effect in [1] is -5.95%; in [2], -5.33%; in assay [3], 6.01%; in assay [4], -6.09%; in assay [5], -6.13%; in [6], -4.69%. Besides, the Percent Effect in [7] was 6.97%; in assay [8], 10.9%; in assay [9] it was -2.73%; in [10] it was -6.17%; in assay [11], 1.62%.

Regarding `Cc1ccccc1Oc1ncccc1CNS(C)(=O)=O`, the Percent Effect in [1] is -5.18%; in assay [2], 15.6%; in assay [3], -0.858%; in [4] it was 12.6%; in assay [5], 8.16%; in [6] it was -8.28%. For the same compound, the Percent Effect is 1.33% in assay [7]; 0.0503% in assay [8]; 5.38% in assay [9]; 11.1% in [10]; -7.62% in [11].

For the compound `O=C([C@H]1CCCO1)N1CCc2ncnc(NC3CC3)c2CC1`, the Percent Effect in assay [1] was 1.86%; in [2], 0%; in assay [3], -0.252%; in [4], -2.06%; in [5] it was -5.47%; in [6], 5%. Also, the Percent Effect was 12.4% in [7]; 3.34% in [8]; 9.9% in assay [9]; 13.4% in assay [10]; -4.91% in assay [11].

`Cc1cc(CN2CCc3nn(C)c(=O)cc3C2)on1`: the Percent Effect in assay [1] was -2.46%; in assay [2], 12.5%; in assay [3] it was -228%; in assay [4], -1.88%; in assay [5], -0.0972%; in assay [6], 4.86%. Moreover, the Percent Effect in [7] is 6.84%; in assay [8] it was -5.36%; in assay [9], -3.16%; in [10], -7.69%; in [11], -2.45%.

As for `CCc1ccc(S(=O)(=O)Nc2c(C)cccc2C(=O)O)s1`, the Percent Effect in assay [1] is -6.89%; in [2], 5.26%; in assay [3], -2.41%; in assay [4] it was 7.53%; in [5] it was 2.71%; in [6] it was -2.16%. Further, the Percent Effect in assay [7] is 3.64%; in assay [8], -1.38%; in assay [9], 2.46%; in [10], 6.17%; in assay [11], 2.56%.

Turning to `CC(C(=O)NCc1ccnc(N(C)C)c1)n1cncn1` (stereo not given), the Percent Effect in assay [1] is -2.02%; in assay [2], 2.7%; in [3] it was -7.17%; in assay [4], 7.55%; in [5], 8.88%; in [6], -0.476%. The Percent Effect is 17.2% in assay [7]; -1.73% in [8]; 5.82% in assay [9]; 9.76% in [10]; -3.72% in assay [11].

Regarding `COC[C@]12COC[C@H]1CN(Cc1cc(OC)cc(OC)c1)C2`, the Percent Effect in assay [1] was -2.64%; in [2], 2.7%; in assay [3], -1.96%; in assay [4], 2.27%; in [5], 4.59%; in [6], 6.05%. Further, the Percent Effect is 11.2% in [7]; -4.13% in assay [8]; 1.08% in [9]; 7.69% in [10]; 2.95% in [11].

As for `CCc1noc(C2CCN(C(=O)CCn3nc(C)cc3C)CC2)n1`, the Percent Effect was -4.24% in assay [1]; 18.2% in assay [2]; 0.146% in assay [3]; 12.9% in assay [4]; 8.55% in assay [5]; -5.52% in assay [6]. In addition, the Percent Effect was 14.8% in assay [7]; -6.48% in assay [8]; 8.6% in assay [9]; 16.1% in assay [10]; -7.88% in assay [11].

Consider `CN(C)C(=O)N1CCC2(CCCN(Cc3cnn(C)c3)C2)C1` (stereo not given), for which the Percent Effect was -3.04% in assay [1]; 0% in assay [2]; 12% in assay [3]; 1.42% in assay [4]; -2.83% in assay [5]; 0.955% in assay [6]. For the same compound, the Percent Effect was 19% in [7]; -3.73% in assay [8]; 1.08% in assay [9]; 5.13% in [10]; -0.435% in [11].

The values above are taken from ChEMBL document CHEMBL3988442, “University of Dundee, Small-Polar-MMV Screening Library” (2021).
